Measurements from PubChem BioAssay AID1159580 (chemical genetic matrix, 2015).
Out of some 5,500 compounds screened, about 2,000 (36%) were called active. About 18% were inconclusive and are not listed. Cut-off read from the data, not from the text of the source: active = normalized growth mostly below about 0.91 (no sharp cut-off); inconclusive = no clear call, values can overlap the other calls; inactive = mostly above about 0.92. The list shows a part of the results.

Experiment: chemical genetic growth profiling, strain panel (AID 1159580);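 note: tested at 20 µM; growth read once vehicle control cultures reached saturation at 30 °C; 1 = growth at the plate median or of vehicle wells; lower values mean less growth of the strain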
Conditions: S. cerevisiae deletion strains, growth OD

Measured: normalized growth

CC(=O)OC1CC2C(C)(C)CCCC2(C)C2CCC3(C)C(c4ccoc4)OC(=O)C4OC43C12C (stereo not drawn)
inactive: locus YAL013W, strain DEP1, active compounds read low 0.993 | locus YBR021W, strain FUR4, active compounds read low 0.981 | locus YBR229C, strain ROT2, active compounds read low 0.995 | locus YCL029C, strain bik1, active compounds read low 1.02 | locus YDL035C, strain GPR1, active compounds read low 0.975 | locus YDL074C, strain BRE1, active compounds read low 0.988 | locus YDL101C, strain DUN1, active compounds read low 1.02 | locus YDL134C, strain PPH21, active compounds read low 0.987 | locus YDL185W, strain tfp1, active compounds read low 1.03 | locus YDL192W, strain arf1, active compounds read low 1.01 | locus YDR101C, strain arx1, active compounds read low 1.02 | locus YDR150W, strain NUM1, active compounds read low 1 | locus YDR162C, strain NBP2, active compounds read low 0.979 | locus YDR318W, strain mcm21, active compounds read low 1.01 | locus YDR388W, active compounds read low 1.01 | locus YDR502C, strain sam2, active compounds read low 0.999 | locus YEL061C, strain CIN8, active compounds read low 1 | locus YER110C, active compounds read low 1.02 | locus YER155C, strain BEM2, active compounds read low 1 | locus YER167W, strain BCK2, active compounds read low 1 | locus YGL078C, strain dbp3, active compounds read low 1.01 | locus YGL086W, strain mad1, active compounds read low 1 | locus YGL248W, strain PDE1, active compounds read low 1 | locus YGR135W, strain pre9, active compounds read low 1 | locus YGR252W, strain gcn5, active compounds read low 0.914 | locus YHR030C, strain SLT2, active compounds read low 1.01 | locus YHR079C, strain IRE1 (second series), active compounds read low 1.01 | locus YHR094C, strain hxt1, active compounds read low 1.01 | locus YHR129C, strain ARP1, active compounds read low 1 | locus YHR200W, strain rpn10, active compounds read low 1 | locus YIL066C, strain RNR3, active compounds read low 1 | locus YIL073C, strain SPO22, active compounds read low 1.02 | locus YIL125W, strain kgd1, active compounds read low 1.01 | locus YIR030C, strain dcg1, active compounds read low 1.01 | locus YJL095W, strain BCK1, active compounds read low 0.991 | locus YJL134W, strain LCB3, active compounds read low 1.01 | locus YJL168C, strain set2, active compounds read low 1.01 | locus YJL187C, strain SWE1 (second series), active compounds read low 0.999 | locus YJR043C, strain POL32, active compounds read low 0.978 | locus YJR075W, strain HOC1, active compounds read low 0.995 | locus YKL009W, strain mrt4, active compounds read low 1 | locus YKL068W, active compounds read low 1.01 | locus YKL085W, strain MDH1 (second series), active compounds read low 1 | locus YKL085W, strain MDH1, active compounds read low 1 | locus YKL190W, strain CNB1, active compounds read low 1 | locus YKR001C, strain vps1, active compounds read low 0.993 | locus YLR039C, strain RIC1, active compounds read low 1.01 | locus YLR058C, strain SHM2, active compounds read low 1.01 | locus YLR102C, strain apc9, active compounds read low 1.01 | locus YLR262C, strain YPT6, active compounds read low 1.03 | locus YLR268W, strain sec22, active compounds read low 1.01 | locus YLR330W, strain CHS5, active compounds read low 1.01 | locus YLR342W, strain FKS1 (second series), active compounds read low 0.954 | locus YLR371W, strain rom2, active compounds read low 1.02 | locus YLR418C, strain cdc73, active compounds read low 1.01 | locus YML016C, strain PPZ1, active compounds read low 1.01 | locus YML032C, strain rad52, active compounds read low 1.01 | locus YML124C, strain tub3, active compounds read low 1.02 | locus YMR078C, strain ctf18, active compounds read low 1.02 | locus YMR223W, strain ubp8, active compounds read low 1 | locus YMR263W, strain SAP30, active compounds read low 1.01 | locus YMR307W, strain GAS1, active compounds read low 0.854 | locus YNL067W, strain RPL9B, active compounds read low 1.02 | locus YNL153C, strain GIM3, active compounds read low 1 | locus YNL233W, strain BNI4, active compounds read low 0.99 | locus YNL250W, strain rad50, active compounds read low 1.01 | locus YNL271C, strain bni1, active compounds read low 0.998 | locus YNL298W, strain CLA4, active compounds read low 1.01 | locus YNL307C, strain MCK1, active compounds read low 1.01 | locus YNR052C, strain pop2, active compounds read low 1.01 | locus YOL012C, strain htz1 0.802 | locus YOL147C, strain pex11, active compounds read low 1.01 | locus YOR061W, strain CKA2, active compounds read low 1.01 | locus YOR069W, strain VPS5, active compounds read low 1.01 | locus YOR136W, strain idh2, active compounds read low 1.01 | locus YOR144C, strain elg1, active compounds read low 1.01 | locus YOR184W, strain ser1, active compounds read low 1.01 | locus YOR316C, strain cot1, active compounds read low 1.01 | locus YPR119W, strain clb2, active compounds read low 1.01 | locus YPR141C, strain kar3, active compounds read low 1.02 | locus YPR163C, strain tif3, active compounds read low 1.02 | locus YPR167C, strain met16, active compounds read low 1.01 | strain wtn01, active compounds read low 1
